Source: paper PMC4336329 (PLoS ONE, 2015)
Hit rate of the full screen: of about 310,000 compounds, about 14,000 (4.5%) showed an effect of 50% or more. The effect is printed as a negative number. The full list was thinned out, with strong results kept by preference.

Biological target: human ether-à-go-go-related gene (hERG) potassium channel (human, UniProt Q12809)
Assay: primary screen, population patch clamp on CHO cells stably expressing hERG; higher = less effect of the substance
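Note: peak tail current of the secondary pulse compared with the same well before compound.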

Chain of human ether-à-go-go-related gene (hERG) potassium channel (Q12809 whole entry, looked up): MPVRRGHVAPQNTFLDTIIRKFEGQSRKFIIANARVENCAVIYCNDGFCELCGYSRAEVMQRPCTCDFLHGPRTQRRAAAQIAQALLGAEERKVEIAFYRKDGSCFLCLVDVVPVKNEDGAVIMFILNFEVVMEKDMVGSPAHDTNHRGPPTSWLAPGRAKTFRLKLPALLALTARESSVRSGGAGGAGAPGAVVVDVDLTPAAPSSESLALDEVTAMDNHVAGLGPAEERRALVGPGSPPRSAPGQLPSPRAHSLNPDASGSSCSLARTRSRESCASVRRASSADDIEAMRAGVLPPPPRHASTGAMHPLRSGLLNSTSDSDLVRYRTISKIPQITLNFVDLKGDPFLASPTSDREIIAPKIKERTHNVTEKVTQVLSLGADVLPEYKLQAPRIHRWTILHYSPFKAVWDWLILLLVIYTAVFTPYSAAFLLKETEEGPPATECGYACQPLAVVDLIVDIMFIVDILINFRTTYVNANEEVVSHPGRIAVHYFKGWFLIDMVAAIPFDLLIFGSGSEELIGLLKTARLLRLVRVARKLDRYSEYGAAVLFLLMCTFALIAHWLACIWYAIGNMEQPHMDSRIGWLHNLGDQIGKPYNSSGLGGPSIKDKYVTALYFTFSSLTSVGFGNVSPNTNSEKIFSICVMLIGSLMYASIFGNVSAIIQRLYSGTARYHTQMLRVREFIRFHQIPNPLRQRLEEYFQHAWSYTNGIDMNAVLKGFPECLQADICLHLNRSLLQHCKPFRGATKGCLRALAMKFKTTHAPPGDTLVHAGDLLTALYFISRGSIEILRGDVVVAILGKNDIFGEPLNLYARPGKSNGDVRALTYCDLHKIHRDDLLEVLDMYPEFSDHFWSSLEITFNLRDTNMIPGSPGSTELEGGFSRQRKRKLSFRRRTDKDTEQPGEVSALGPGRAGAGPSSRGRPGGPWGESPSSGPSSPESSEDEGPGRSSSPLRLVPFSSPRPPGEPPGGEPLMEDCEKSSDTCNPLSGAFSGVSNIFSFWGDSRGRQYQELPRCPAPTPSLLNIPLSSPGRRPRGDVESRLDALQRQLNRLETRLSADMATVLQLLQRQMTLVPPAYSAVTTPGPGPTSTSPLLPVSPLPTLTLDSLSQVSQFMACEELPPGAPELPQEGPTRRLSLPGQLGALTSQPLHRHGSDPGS

First: CCc1cc(C(=O)OC)c(NC(=O)CC2SC(N)=NC2=O)s1 (centres unmarked)
Second: C=CCNC(=O)c1onc(CS(=O)(=O)c2cc(C)cc(C)c2)c1C(=O)NCC=C
The “hERG current change (%, negative = inhibition) at 10uM” value of the first is higher: -6.56% for the first, -8.18% for the second.

Going from CCCC(=O)N1CCC(CCC(=O)NC2CC2)CC1 to CC(C)C[C@H](NC(=O)c1nc[nH]c1C(=O)NC1CCN(C(=O)OC(C)(C)C)CC1)C(=O)OC(C)(C)C, the “hERG current change (%, negative = inhibition) at 10uM” value falls from 7.63% to -10.8%.

First: COc1ccc(S(=O)(=O)N2c3ccccc3NC(=O)CC2C)cc1 (centres unmarked)
Second: COc1ccccc1N(CC(=O)NCCSc1ccc(Cl)cc1)S(C)(=O)=O
The “hERG current change (%, negative = inhibition) at 10uM” value of the first is higher: 9.7% for the first, -6.87% for the second.

First: O=[N+]([O-])c1ccc(CS(=O)(=O)c2ccc(Cl)cc2)cc1
Second: Cl.OCCNCc1cccc(OCc2ccc(Cl)cc2)c1
The “hERG current change (%, negative = inhibition) at 10uM” value of the first is higher: -9.81% for the first, -12.9% for the second.

Going from CCc1ccc(Nc2nnc(SCC(=O)c3c(N)n(C4CC4)c(=O)[nH]c3=O)s2)cc1 to CCn1c(SCC(=O)Nc2ccc3c(c2)OCCO3)nnc1-c1ccncc1, the “hERG current change (%, negative = inhibition) at 10uM” value rises from -17.7% to 0.979%.

First: COc1cnc(-c2ccccn2)nc1NC(C)C
Second: CCOc1c(Cl)cc(CNCc2ccccn2)cc1OC.Cl
The “hERG current change (%, negative = inhibition) at 10uM” value of the first is higher: 7.65% for the first, -18.7% for the second.

Going from CCC(C)[C@H](N)c1nnc(SCC(=O)c2ccc(Cl)cc2)o1 (some centres unmarked) to CC(C)[C@H](N)c1nnc(SCC(=O)c2ccc(Cl)cc2)o1.Cl, the “hERG current change (%, negative = inhibition) at 10uM” value rises from -52.5% to -14.2%.

Going from C[C@H](N)c1nnc(SCC(=O)c2ccc(Cl)cc2)o1 to Cc1noc(C)c1COc1ccccc1C(=O)NC(C)c1ccc(Cl)cc1 (centres unmarked), the “hERG current change (%, negative = inhibition) at 10uM” value falls from -6.79% to -55.8%.

Going from Cc1ccc2oc(C(=O)N(C)Cc3ccon3)c(C)c2c1 to Cc1ccc(OCc2cc(C(=O)NCC3COCCO3)no2)cc1C (centres unmarked), the “hERG current change (%, negative = inhibition) at 10uM” value falls from 4.23% to -10%.

First: Cc1cccc2c(=O)cc(C(F)(F)F)[nH]c12
Second: C=CCn1c(O)c(N=O)c2cc(C)ccc21
The “hERG current change (%, negative = inhibition) at 10uM” value of the first is higher: 13.8% for the first, -8.69% for the second.

Compared with CCS(=O)(=O)N1CCCC(C(=O)NCCc2ccc(OC)c(OC)c2)C1 (centres unmarked), COc1ccc(CCNC(=O)C2CCCN(S(C)(=O)=O)C2)cc1OC (centres unmarked) is lower in “hERG current change (%, negative = inhibition) at 10uM” value: 13.1% for the first, 12% for the second.

First: COc1ccc(CN2CCC(C(=O)NCCc3ccc(OC)c(OC)c3)CC2)c(OC)c1
Second: CCc1ccc(-c2nc(CN3CCC(C(=O)NCCc4ccc(OC)c(OC)c4)CC3)c(C)o2)cc1
The “hERG current change (%, negative = inhibition) at 10uM” value of the first is higher: -29.9% for the first, -76.2% for the second.

Going from CCc1ccc(-c2nc(CN3CCCC(C(=O)NCCc4ccc(OC)c(OC)c4)C3)c(C)o2)cc1 (centres unmarked) to COc1ccc(-c2nc(CN3CCC(C(=O)NC4CC4)CC3)c(C)o2)cc1OC, the “hERG current change (%, negative = inhibition) at 10uM” value rises from -50.5% to -12.8%.

Compared with Cn1c(=O)cc(OCCCC(=O)NCc2ccc(F)cc2Cl)c2ccccc21, COc1ccccc1OCCNC(=O)C(=O)c1c[nH]c2ccccc12 is higher in “hERG current change (%, negative = inhibition) at 10uM” value: -15.1% for the first, 5.02% for the second.

Going from CCCOc1ccc(C(C)=O)cc1CSCCC#N to COc1cc(CNCc2ccccn2)ccc1OCC(N)=O.Cl, the “hERG current change (%, negative = inhibition) at 10uM” value rises from -1.08% to -0.0507%.

First: Cn1c(CC(=O)Nc2ccccc2F)nnc1SCC(=O)NC1CCCC1
Second: Cn1c(SCC(=O)NNC(=O)c2ccc(Br)cc2)nnc1-c1cccnc1
The “hERG current change (%, negative = inhibition) at 10uM” value of the first is lower: 11% for the first, 25.6% for the second.

Going from CCN1CCCC1CNC(=O)c1cc(COc2ccc(C)c(C)c2)on1 (centres unmarked) to COCCN1CC(CNC(=O)c2cc(COc3ccc(C)c(C)c3)on2)CC1=O (centres unmarked), the “hERG current change (%, negative = inhibition) at 10uM” value rises from -65.2% to -20.8%.

Compared with Cc1cc(OCc2cc(C(=O)NC3CCC3)no2)cc(C)c1Cl, Cc1cc(OCc2cc(C(=O)NCCN3CCCCC3CO)no2)cc(C)c1Cl (centres unmarked) is lower in “hERG current change (%, negative = inhibition) at 10uM” value: 3.82% for the first, -65.8% for the second.

Going from COc1cccc(OCc2cc(C(=O)NCCN3CCCCC3CO)no2)c1 (centres unmarked) to Cc1noc(C)c1COc1ccccc1C(=O)NCCc1ccc(Cl)cc1, the “hERG current change (%, negative = inhibition) at 10uM” value falls from 2.5% to -20.8%.

Compared with Cc1ccc(NC(=O)NC(=O)CSc2nnc(-c3ccc(Cl)cc3Cl)n2N)c(C)c1, Cc1cccc(C(=O)NCC(=O)NC(C)c2ccc(-n3ccnc3)cc2)c1 (centres unmarked) is lower in “hERG current change (%, negative = inhibition) at 10uM” value: -6.38% for the first, -68.5% for the second.

Going from Cc1nc(C)c(C(=O)NNS(=O)(=O)c2ccccc2)s1 to Cc1ccc(S(=O)(=O)NCC(C)n2nc(C)nc2C)cc1 (centres unmarked), the “hERG current change (%, negative = inhibition) at 10uM” value falls from 8.26% to -0.542%.

Compared with Cl.c1ccc(COc2cccc(CNCc3ccccn3)c2)cc1, COc1cc(CNCc2ccccn2)ccc1OCc1cccc(Cl)c1.Cl is lower in “hERG current change (%, negative = inhibition) at 10uM” value: -45.2% for the first, -54% for the second.

Compared with COc1cc(/C=N/O)ccc1OCc1ccc(Cl)cc1, COc1cc(/C=N/N=C(N)N)ccc1OCc1ccc(Cl)cc1 is lower in “hERG current change (%, negative = inhibition) at 10uM” value: 19.6% for the first, -50.5% for the second.

First: COc1cc(CNCc2ccccn2)ccc1OCc1ccc(Cl)c(Cl)c1.Cl
Second: COc1cc(CNCc2ccccn2)ccc1OCc1ccc(Cl)cc1.Cl
The “hERG current change (%, negative = inhibition) at 10uM” value of the first is higher: -51.2% for the first, -56.8% for the second.

Going from COc1cc(CNCc2ccccn2)ccc1OCC(=O)NC(C)(C)C.Cl to CCOc1cc(CNCc2ccccn2)cc(Cl)c1OC.Cl, the “hERG current change (%, negative = inhibition) at 10uM” value rises from 0.777% to 29.6%.

Compared with Cl.Clc1ccc(COc2cccc(CNCc3ccncc3)c2)cc1, Cl.Fc1ccc(COc2cccc(CNCc3ccncc3)c2)cc1 is higher in “hERG current change (%, negative = inhibition) at 10uM” value: -59.8% for the first, -40.6% for the second.

First: CCOc1cc(/C=N/N=C(N)N)ccc1OCc1ccc(Cl)cc1
Second: COc1cc(CNCc2cccnc2)ccc1OCc1ccccc1.Cl
The “hERG current change (%, negative = inhibition) at 10uM” value of the first is higher: -19.9% for the first, -21.8% for the second.

First: CCC(C)NC(=O)c1ccccc1NC(=O)Nc1ccccc1 (centres unmarked)
Second: COc1ccccc1C(=O)NC(C)c1ccccc1 (centres unmarked)
The “hERG current change (%, negative = inhibition) at 10uM” value of the first is lower: 3.24% for the first, 18.6% for the second.

Compared with CC1(C)Cc2c(sc3c2C(=O)N(c2ccccc2)C2=NCCCN23)CO1, O=C(Nc1c2c(nn1-c1ccc(F)cc1)CS(=O)C2)C12CC3CC(CC(C3)C1)C2 (centres unmarked) is higher in “hERG current change (%, negative = inhibition) at 10uM” value: 3.7% for the first, 16.7% for the second.

Going from Cc1ccc(S(=O)(=O)N2CCN(C(=O)CN3CCN(C)CC3)C2)cc1 to COc1ccccc1C(=O)NCC(=O)Nc1cccnc1, the “hERG current change (%, negative = inhibition) at 10uM” value rises from 14.1% to 20.5%.

First: COc1ccccc1Nc1nc2ccccc2n1C
Second: COc1ccccc1C(=O)NC(C)c1ccc(-n2ccnc2)cc1 (centres unmarked)
The “hERG current change (%, negative = inhibition) at 10uM” value of the first is higher: -3.73% for the first, -52.6% for the second.

First: COc1ccccc1C(=O)NCCC(=O)NC(C)c1ccc(-n2ccnc2)cc1 (centres unmarked)
Second: COc1ccccc1C(=O)NCC(=O)NC(C)c1ccc(-n2ccnc2)cc1 (centres unmarked)
The “hERG current change (%, negative = inhibition) at 10uM” value of the first is higher: -17.1% for the first, -66.4% for the second.

For CCOc1ccc(C(C)NC(=O)c2ccccc2OCc2c(C)noc2C)cc1OCC (centres unmarked), the “hERG current change (%, negative = inhibition) at 10uM” value was -23.8%.
